RAD54 branch = RAD54 (human) branch migration inhibition. Q92698. RAD54 Holliday junction branch migration, FAM/BHQ fluorescence. inhibition, % at 10.4 µM. 360,000 compounds, 0.14% hits. AID 602329;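 active = mean normalized replicate activity at least 40 and at least half of replicates scoring 40 or more; inconclusive = only one of the two criteria met; inactive = mean below 40 and under half of replicates reaching 40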;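 also: 0% = median of neutral control wells and 100% = median of positive control wells; inhibitors cause a drop in the FAM fluorescence signal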
Casp6 inh = inhibitors of human caspase-6. purified caspase-6, Z-VEID-R110 cleavage fluorescence. inhibition, % at 12.5 µM. 350,000 compounds, 0.53% hits;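 active = mean inhibition across replicates at least about 35%, with every replicate also reaching that limit, limit read from the data; inconclusive = only one of the two criteria met; inactive = neither criterion met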;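 also: 0% = median of neutral control wells and 100% = no fluorescence left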
Target sequence (P55212 24-179 limits assumed): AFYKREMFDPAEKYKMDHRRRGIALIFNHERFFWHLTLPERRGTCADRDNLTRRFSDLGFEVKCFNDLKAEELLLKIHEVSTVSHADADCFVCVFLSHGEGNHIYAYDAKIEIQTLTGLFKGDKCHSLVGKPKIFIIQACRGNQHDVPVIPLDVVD
Target sequence (P55212 194-293 limits assumed): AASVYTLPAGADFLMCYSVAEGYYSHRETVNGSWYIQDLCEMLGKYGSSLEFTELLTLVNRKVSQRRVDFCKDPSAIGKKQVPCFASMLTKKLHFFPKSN
RAD52 inh = blocks human RAD52 DNA annealing; P43351; recombinant RAD52 DNA annealing, FRET fluorescence; inhibition, % at 18.7 µM; 360,000 compounds, 0.46% hits;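 active = every replicate showing at least 50% inhibition; inconclusive = mean inhibition at least 50% but not in every replicate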
Target sequence (P43351 whole entry, looked up): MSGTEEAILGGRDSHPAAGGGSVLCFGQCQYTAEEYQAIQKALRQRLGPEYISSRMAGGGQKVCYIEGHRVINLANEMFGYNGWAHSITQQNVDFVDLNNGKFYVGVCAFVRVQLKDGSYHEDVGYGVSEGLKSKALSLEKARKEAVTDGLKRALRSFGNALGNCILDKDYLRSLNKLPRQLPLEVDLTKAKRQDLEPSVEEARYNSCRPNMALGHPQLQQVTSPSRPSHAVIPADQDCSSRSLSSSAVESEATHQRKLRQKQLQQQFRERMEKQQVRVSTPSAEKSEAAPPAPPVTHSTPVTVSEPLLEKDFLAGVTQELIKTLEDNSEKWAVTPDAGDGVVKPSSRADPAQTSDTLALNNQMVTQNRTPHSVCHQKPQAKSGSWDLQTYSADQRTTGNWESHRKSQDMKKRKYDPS
Glyco luc inh = N-linked glycosylation inhibition. D54 ERlucT glycosylation luciferase reporter, 24 h; percent of 100 nM tunicamycin response. 360,000 compounds, 0.23% hits. reporter increase, % at 12.5 µM. AID 588692;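 active = mean luciferase reporter signal, scaled so untreated is 0 and the glycosylation-blocking control 100, at or above a set limit in every replicate; inconclusive = mean reaches the limit but not every replicate does; inactive = mean below the limit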;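 also: luciferase carries N-glycosylation sites so blocking glycosylation raises the light; 0% = median of neutral control wells and 100% = median of 100 nM tunicamycin wells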
MLL AF4-AF9 inh = MLL-AF4/AF9 protein interaction inhibition | AlphaScreen, biotin-AF4 peptide binding to FLAG-AF9 | 350,000 compounds, 0.47% hits | inhibition, % at 10 µM | P42568;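 active = every replicate reaching a set inhibition limit, whatever the replicate mean, cut at about 25% in these data; inconclusive = mean inhibition reaches that limit but some replicates miss it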;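 also: 0% = plate neutral control median and 100% = total signal loss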
Rad54 DNA ctr = counter-screen for Rad54 inhibitors: DNA binding compounds. shares compounds with RAD54 branch. Acridine orange-DNA displacement, fluorescence polarization, 20 min. AC50, µM (top dose mostly 35 µM), for inactives: at the highest dose activity change, negative = DNA binding. 460 compounds, 8% hits. AID 651673;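 active = signal drop giving an AC50 within twice the top valid tested concentration of each sample, actives reach about 35 µM in these data; inactive = activity opposite to expected, plus the rest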;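 also: polarization loss reports compound binding to salmon sperm DNA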
DNA binder FP = counter-screen for RAD52 inhibitors: DNA binding compounds; shares compounds with RAD52 inh; Salmon sperm DNA/acridine orange FP displacement; AC50, µM; 1,000 compounds, 8% hits; AID 652128;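 active = fitted half-maximal concentration for signal loss at or below twice the highest dose tested, in every separate run, actives reach about 64 µM in these data; inconclusive = runs disagree, or flat partial signal loss, or poor fit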
* marks the source's active call; other numbers are inactive results; i = inactive; ? = inconclusive; . = not tested or not shown. Shown are actives, neighbours in structure and some others; about 1.2% of the full set was active somewhere.

SMILES	RAD54 branch	Casp6 inh	RAD52 inh	Glyco luc inh	MLL AF4-AF9 inh	Rad54 DNA ctr	DNA binder FP
O=C(CCN1CCCCC1)NCC[C@H]1CC[C@@H](NC(=O)C2CCCC2)[C@H](CO)O1	0.6	0.2	3.2	.	-0.3	.	.
CCN1CCCC1CNC(=O)c1ccc2c(c1)NC(=O)/C(=C\c1ccc(OC)c(OC)c1)S2 (centres undefined)	68.9*	-67.6	72.9*	-7.2	40.0*	-3.5%	i
O=C(CN1CCCCC1)n1c2ccccc2c2ccccc21	99.5*	-2.0	60.6*	12.5	.	1.9%	i
Cc1ccccc1-c1ccccc1[C@H]1[C@@H](C#N)N(C(=O)c2ccccc2)[C@@H]1CO	.	0.4	-22.7	.	7.4	.	.
Cc1ccc(-c2nc(C(=O)NCCCN(C)C)cc3c2[nH]c2ccccc23)cc1	105.4*	-8.2	92.9*	46.2*	17.1	-12.0%	?
COc1cc(-c2cnc3c(NC=O)cc(-c4cccc(C(=O)NCCN(C)C)c4)cn23)cc(OC)c1OC	101.5*	-57.8	93.2*	-1.8	20.7	-2.1%	i
COc1cc2ccccc2cc1C(=O)N(CCN(C)C)c1nc2c(OC)ccc(OC)c2s1	60.1*	-30.7	94.3*	-4.9	50.1*	-4.7%	i
COc1ccc(-c2cc3nc(NCCCN(C)C)n(C)c(=O)c3s2)cc1OC	68.6*	-56.5	83.8*	0.6	4.6	-5.7%	i
CCN(CC)CCN1CCN(c2cncc(-c3cccc(N)c3)n2)CC1	73.2*	-177.4	99.0*	1.6	22.9	-11.2%	i
CCN(CC)CCN(C(=O)C1=COCCO1)c1nc2c(OC)ccc(OC)c2s1	77.4*	-9.1	88.1*	0.0	5.1	10.3%	i
COc1ccc(-c2ccc([C@H]3[C@H](C#N)N(C(=O)NC4CCCC4)[C@H]3CO)cc2)cc1	-4.8	-0.4	0.7	.	-19.6	.	.
CN(C)CCCN(C(=O)c1ccco1)c1nc(-c2ccc(Cl)cc2)cs1	53.0*	-11.1	52.0*	3.7	26.2*	-15.9%	i
Cc1ccccc1-c1ccc(C2[C@@H]3CN(S(=O)(=O)c4ccccc4)C[C@H]2N3)cc1 (some centres undefined)	.	1.3	-16.1	.	-1.2	.	.
O=C(Nc1nnc(COc2ccc(F)cc2)s1)c1ccco1	?	1.9	-20.0	-0.9	-3.3	-6.0%	.
CN(C)CCCNc1nc2cc(-c3cccc(Cl)c3)sc2c(=O)n1C	50.4*	-67.9	88.9*	-1.4	7.3	-7.2%	i
C[C@H](CO)N1C[C@H](C)[C@@H](CN(C)S(=O)(=O)c2ccccc2)OCCCC[C@H](C)Oc2ccc(NS(=O)(=O)c3ccc(Cl)cc3)cc2C1=O	7.4	2.9	9.1	.	1.6	.	.
CCc1cn([C@H]2C[C@H](O)[C@@H](CO)O2)c(=O)[nH]c1=O	4.4	0.1	1.4	0.2	1.2	.	.
COc1ccc(NC(=O)N(C)C[C@@H]2OCCCC[C@@H](C)Oc3ccc(NC(=O)Nc4ccccc4)cc3C(=O)N([C@H](C)CO)C[C@H]2C)cc1	3.9	1.8	-36.6	.	-0.3	.	.
CCCCCc1cc(=O)oc2c(C(CCN3CCCC(C)C3)c3ccc4c(c3)OCO4)c(OC)cc(OC)c12 (centres undefined)	4.7	-0.7	10.7	-1.2	20.9	.	.
CN1C(=O)S/C(=C/c2cccn2-c2cccc(C(=O)O)c2)C1=O	4.8	10.6	-34.5	-1.3	-3.1	.	.
C[C@@H]1CN([C@H](C)CO)C(=O)c2cc(NC(=O)Cc3ccccc3)ccc2O[C@@H](C)CCCCO[C@@H]1CN(C)C(=O)c1ccccc1	-0.2	-0.5	1.8	.	-2.8	.	.
COc1ccc(C(CCN2CCCC2)c2c(OC)cc(OC)c3c(-c4ccccc4)cc(=O)oc23)cc1 (centres undefined)	-3.6	0.5	32.8	-8.0	14.8	.	.
CCC(=O)N1CC2(C1)[C@H](c1ccc(-c3cccc(F)c3)cc1)[C@H](CO)N2CC1CC1	.	-1.7	3.9	.	2.1	.	.
COc1ccc2c3c(n(C)c2c1)[C@@H](CO)N(C(=O)C1CC1)CC31CN(Cc2cccc(F)c2)C1	.	.	16.8	.	.	.	.
Nc1cc2ccncc2c2ccccc12	69.7*	1.4	59.8*	-2.4	-1.0	-13.8%	i
SMILES	RAD54 branch	Casp6 inh	RAD52 inh	Glyco luc inh	MLL AF4-AF9 inh	Rad54 DNA ctr	DNA binder FP
COc1ccc(S(=O)(=O)N2C[C@H](O)COC[C@H]3O[C@@H](CC(=O)NCc4ccc(Cl)c(Cl)c4)CC[C@@H]32)cc1	-7.0	1.0	5.5	.	1.9	.	.
CCN(CC)CCN(C(=O)C1=COCCO1)c1nc2ccc(C)cc2s1	13.7	-12.0	18.5	0.6	0.5	.	.
CCOc1cc(N2CCOCC2)c(OCC)cc1NC(=O)C(C)C	-1.2	-1.2	-9.3	0.3	-41.0	.	.
CS(=O)(=O)c1ccccc1C(=O)Nc1ccc(-c2nc3ccccc3[nH]2)cc1	-1.3	-2.2	-6.0	-0.9	1.8	.	.
CCCCN(CC)CCNC(=S)Nc1ccc2nc(N3CCN(C)CC3)cc(C)c2c1	55.4*	-89.9	59.6*	0.7	9.7	6.5%	i
O=C(Cc1ccccc1)N[C@@H]1CC[C@@H](CC(=O)N2CCCCC2)O[C@@H]1CO	0.7	-3.1	-433.5	.	5.1	.	.
CCC(=O)N(C)C[C@@H]1Oc2cc(-c3ccccc3)ccc2S(=O)(=O)N([C@@H](C)CO)C[C@@H]1C	22.6	-1.4	8.1	.	-1.2	.	.
COc1cc2nc(Nc3ccc(F)cc3)nc(N)c2cc1OC	58.9*	.	61.7*	-0.4	12.7	11.0%	59.3µM*
Nc1nc(N)c2c(ccc3nccc32)[nH]1	61.8*	-18.5	77.2*	12.7	3.4	-14.3%	i
CCN(CC)CCNc1nc(SC)nc2sc3c(c12)CCN(C)C3	53.0*	-62.0	55.9*	-2.1	10.1	5.9%	i
CO[C@H]1CN(C)C(=O)c2cc(NC(=O)Nc3cc(F)ccc3F)ccc2OC[C@H](C)N(C)C[C@H]1C	5.8	.	24.9	.	-17.7	.	.
CCC(=O)c1ccc(OCC(=O)OCC(=O)c2c(N)n(C)c(=O)n(C)c2=O)cc1	13.7	-0.6	-9.0	-0.1	-0.4	.	.
COc1ccc(Nc2cc(C)nc3ccc(OC)cc23)cc1	64.0*	3.3	55.5*	19.3	-9.1	3.5%	i
COc1ccc(OC)c2sc(N(CCN(C)C)C(=O)c3ccc4ccccc4c3)nc12	69.2*	-20.3	93.2*	-2.4	27.9*	4.9%	i
C[C@H](CO)N1C[C@H](C)[C@H](CN(C)C(=O)Cc2ccccc2)OCCCC[C@H](C)Oc2ccc(NC(=O)Nc3cccc4ccccc34)cc2C1=O	2.6	-0.4	-21.2	.	-2.0	.	.
O=C(c1cc2ccccc2cc1O)N1CCN(c2ccccn2)CC1	0.1	-0.2	-0.6	0.0	1.9	.	.
CN1CCN(c2nc(-c3cccc([N+](=O)[O-])c3)nc3ccccc23)CC1	74.6*	-10.7	14.4	2.9	15.7	-21.8%	i

High-throughput results deposited in PubChem BioAssay by Broad Institute.
